Test results published in the supplement of paper PMC10849652.
About 8,800 targets were measured; listed, in parts, are those with a hit and a random draw of the rest. About 0.5% of all pairs of compound and target were hits.

compound: COc1cc2ncnc(Nc3ccc(F)c(Cl)c3)c2cc1OCCCN1CCOCC1 [gefitinib]; experiment: log2 fold change, soluble protein after heating vs DMSO (PISA); higher = thermal stabilisation; K562 lysate, 10 uM; active = over 0.2 and 3.5 SD of the protein, either way, in both replicates (recomputed)
How it was run: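 The values are log-two fold changes in thermal stability compared with solvent controls and come from duplicates. They were obtained by TMTpro 16plex LC-MS/MS, with channel sums equalised, on the supernatant after 21,000xg for 90 min. That supernatant came from crude K562 extract at 1 mg/mL protein treated with 10 μM compound for 30 min, heated for 3 min across 48°C-58°C, pooled and brought to 0.5% NP-40 at 4°C.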

Chain of UniProt Q9NPF4 (Q9NPF4 whole entry, looked up): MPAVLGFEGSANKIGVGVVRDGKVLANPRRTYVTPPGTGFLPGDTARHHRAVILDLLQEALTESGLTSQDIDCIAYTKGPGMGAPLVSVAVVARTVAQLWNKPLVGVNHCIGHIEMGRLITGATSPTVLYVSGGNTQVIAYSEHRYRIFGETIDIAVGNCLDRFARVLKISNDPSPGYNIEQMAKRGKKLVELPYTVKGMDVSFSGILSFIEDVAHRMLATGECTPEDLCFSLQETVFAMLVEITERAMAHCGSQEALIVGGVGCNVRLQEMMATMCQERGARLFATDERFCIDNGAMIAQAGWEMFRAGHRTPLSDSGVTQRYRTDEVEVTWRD
Chain of UniProt P04150 (P04150 whole entry, looked up): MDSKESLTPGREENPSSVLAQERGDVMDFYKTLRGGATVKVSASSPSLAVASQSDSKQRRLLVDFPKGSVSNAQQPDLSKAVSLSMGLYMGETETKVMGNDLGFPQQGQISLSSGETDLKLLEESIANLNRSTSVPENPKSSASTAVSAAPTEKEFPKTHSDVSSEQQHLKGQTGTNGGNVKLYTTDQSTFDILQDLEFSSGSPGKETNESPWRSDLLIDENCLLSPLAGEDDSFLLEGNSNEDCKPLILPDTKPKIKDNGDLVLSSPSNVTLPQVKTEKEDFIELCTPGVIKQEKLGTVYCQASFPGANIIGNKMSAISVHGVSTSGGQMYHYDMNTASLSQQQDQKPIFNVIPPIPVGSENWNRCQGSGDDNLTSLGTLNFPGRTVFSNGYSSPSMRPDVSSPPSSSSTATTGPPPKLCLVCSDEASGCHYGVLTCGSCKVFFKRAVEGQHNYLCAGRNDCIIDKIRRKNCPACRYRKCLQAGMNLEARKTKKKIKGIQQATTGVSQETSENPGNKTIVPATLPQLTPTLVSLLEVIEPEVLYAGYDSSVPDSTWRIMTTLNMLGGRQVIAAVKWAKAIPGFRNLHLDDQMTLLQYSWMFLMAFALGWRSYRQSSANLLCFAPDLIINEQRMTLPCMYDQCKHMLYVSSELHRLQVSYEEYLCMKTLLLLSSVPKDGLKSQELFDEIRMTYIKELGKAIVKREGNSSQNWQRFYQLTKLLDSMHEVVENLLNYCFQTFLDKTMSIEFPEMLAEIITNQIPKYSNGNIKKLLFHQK
Chain of UniProt Q9BRA0 (Q9BRA0 whole entry, looked up): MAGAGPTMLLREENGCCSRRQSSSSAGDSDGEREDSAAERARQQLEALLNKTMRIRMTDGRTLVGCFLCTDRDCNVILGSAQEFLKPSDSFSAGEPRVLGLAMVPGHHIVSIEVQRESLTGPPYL
Chain of UniProt P52948 (P52948 whole entry, looked up): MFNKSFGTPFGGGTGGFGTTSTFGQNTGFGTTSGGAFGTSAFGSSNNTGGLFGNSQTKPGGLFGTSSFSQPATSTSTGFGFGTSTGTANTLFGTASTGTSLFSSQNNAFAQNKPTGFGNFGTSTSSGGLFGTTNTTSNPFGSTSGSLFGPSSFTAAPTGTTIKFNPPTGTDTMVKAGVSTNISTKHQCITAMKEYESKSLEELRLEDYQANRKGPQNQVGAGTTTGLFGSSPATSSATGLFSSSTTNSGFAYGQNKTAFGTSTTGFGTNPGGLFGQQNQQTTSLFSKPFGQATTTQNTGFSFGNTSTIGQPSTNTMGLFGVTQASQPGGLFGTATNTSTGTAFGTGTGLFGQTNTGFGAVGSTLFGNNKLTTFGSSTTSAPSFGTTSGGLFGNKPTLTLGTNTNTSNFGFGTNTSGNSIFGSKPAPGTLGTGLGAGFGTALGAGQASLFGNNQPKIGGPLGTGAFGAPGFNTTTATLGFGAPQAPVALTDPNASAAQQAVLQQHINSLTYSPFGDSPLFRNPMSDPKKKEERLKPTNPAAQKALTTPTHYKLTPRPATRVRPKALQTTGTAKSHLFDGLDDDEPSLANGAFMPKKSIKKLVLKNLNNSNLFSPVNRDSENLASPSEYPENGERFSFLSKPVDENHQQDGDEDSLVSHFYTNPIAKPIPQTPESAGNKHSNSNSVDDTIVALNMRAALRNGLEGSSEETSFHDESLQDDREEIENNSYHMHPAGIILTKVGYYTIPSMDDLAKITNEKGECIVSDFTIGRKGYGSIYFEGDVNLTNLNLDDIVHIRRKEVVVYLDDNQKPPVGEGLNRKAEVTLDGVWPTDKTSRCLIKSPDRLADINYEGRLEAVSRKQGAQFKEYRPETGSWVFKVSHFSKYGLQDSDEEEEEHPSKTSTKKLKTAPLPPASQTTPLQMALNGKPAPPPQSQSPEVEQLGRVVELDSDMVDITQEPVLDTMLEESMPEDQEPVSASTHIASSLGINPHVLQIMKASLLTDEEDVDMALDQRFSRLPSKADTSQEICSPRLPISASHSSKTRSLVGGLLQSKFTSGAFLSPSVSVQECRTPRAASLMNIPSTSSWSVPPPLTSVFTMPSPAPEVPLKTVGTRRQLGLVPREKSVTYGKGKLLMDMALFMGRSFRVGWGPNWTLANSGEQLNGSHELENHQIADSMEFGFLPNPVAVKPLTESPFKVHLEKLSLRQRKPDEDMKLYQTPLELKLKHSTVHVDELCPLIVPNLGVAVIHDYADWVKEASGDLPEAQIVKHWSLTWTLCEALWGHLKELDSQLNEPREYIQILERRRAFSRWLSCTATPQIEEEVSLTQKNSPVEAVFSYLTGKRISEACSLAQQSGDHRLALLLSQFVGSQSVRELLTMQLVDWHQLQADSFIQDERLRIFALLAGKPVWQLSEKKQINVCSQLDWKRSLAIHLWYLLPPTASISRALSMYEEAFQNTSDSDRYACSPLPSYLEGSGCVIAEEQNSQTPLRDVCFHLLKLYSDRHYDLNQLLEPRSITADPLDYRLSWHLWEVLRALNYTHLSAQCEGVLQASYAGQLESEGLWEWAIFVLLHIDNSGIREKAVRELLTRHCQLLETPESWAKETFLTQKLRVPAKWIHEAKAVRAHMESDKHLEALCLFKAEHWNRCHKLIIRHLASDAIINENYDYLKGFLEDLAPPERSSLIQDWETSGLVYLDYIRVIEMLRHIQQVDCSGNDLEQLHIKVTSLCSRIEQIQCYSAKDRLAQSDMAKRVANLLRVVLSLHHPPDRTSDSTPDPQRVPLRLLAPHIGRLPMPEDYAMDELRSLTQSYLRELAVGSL
Chain of MTHFD1, A0A384N5Y3 (A0A384N5Y3 whole entry, looked up): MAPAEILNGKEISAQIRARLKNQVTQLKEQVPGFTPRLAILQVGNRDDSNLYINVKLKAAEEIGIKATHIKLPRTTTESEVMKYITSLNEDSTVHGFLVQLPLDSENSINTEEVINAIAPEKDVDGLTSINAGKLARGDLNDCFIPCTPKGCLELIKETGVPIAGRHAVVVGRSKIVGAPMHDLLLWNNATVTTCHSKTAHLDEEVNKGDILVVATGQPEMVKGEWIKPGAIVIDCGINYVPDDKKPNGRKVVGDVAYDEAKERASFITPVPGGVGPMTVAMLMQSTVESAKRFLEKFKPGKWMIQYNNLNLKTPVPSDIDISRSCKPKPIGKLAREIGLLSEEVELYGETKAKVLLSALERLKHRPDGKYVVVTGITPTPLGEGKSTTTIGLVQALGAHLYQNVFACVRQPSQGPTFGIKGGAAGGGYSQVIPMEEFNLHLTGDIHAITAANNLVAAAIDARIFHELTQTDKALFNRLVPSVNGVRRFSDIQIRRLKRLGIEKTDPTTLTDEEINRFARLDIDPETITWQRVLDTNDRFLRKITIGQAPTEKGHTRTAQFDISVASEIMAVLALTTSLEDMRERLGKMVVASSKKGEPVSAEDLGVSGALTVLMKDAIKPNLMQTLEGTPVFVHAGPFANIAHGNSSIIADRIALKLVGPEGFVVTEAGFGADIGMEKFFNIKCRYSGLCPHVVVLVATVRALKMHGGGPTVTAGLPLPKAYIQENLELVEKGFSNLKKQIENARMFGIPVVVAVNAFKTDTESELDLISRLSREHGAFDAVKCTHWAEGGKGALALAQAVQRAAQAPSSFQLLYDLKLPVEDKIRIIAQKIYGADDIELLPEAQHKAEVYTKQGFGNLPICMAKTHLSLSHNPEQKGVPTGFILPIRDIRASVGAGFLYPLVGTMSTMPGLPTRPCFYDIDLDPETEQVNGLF
Chain of UniProt Q9BPX3 (Q9BPX3 whole entry, looked up): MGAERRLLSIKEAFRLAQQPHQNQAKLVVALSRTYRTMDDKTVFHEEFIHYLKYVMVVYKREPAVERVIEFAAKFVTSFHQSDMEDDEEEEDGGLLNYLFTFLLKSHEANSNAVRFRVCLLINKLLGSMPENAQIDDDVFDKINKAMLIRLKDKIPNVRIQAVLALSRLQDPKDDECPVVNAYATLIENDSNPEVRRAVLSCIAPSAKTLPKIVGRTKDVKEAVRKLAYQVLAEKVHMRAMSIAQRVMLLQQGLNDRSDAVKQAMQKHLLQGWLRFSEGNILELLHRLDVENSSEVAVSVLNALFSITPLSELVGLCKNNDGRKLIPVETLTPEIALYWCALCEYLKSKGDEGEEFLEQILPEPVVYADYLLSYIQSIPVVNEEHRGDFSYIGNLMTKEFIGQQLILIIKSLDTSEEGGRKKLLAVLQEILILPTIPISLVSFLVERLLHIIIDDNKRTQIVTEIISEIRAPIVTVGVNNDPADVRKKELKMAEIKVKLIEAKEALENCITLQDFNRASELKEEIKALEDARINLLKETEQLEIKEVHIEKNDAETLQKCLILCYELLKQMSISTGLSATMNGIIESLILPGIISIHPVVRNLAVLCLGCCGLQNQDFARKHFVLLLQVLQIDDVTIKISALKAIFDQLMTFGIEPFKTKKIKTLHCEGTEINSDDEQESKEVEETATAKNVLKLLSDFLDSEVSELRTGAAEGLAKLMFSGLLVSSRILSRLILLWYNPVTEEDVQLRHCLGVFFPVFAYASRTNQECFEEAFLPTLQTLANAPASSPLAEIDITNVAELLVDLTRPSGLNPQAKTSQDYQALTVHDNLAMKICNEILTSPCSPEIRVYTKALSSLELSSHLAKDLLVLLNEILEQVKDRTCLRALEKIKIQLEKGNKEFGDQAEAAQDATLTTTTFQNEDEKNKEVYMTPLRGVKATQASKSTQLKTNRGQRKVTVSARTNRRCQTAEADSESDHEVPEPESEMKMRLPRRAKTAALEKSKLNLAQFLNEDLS

log2 fold change, inactive:
NUMBL (UniProt Q9Y6R0) 0.09
OPA1 isoform 2 (UniProt O60313) -0.003
MTHFD1L (UniProt B7ZM99) -0.007
PARD3 (UniProt Q8TEW0) 0.04
NACC1 (UniProt Q96RE7) -0.019
NEDD8 (UniProt Q15843) -0.148
PANK4 (UniProt Q9NVE7) -0.017
NAA35 (UniProt Q5VZE5) -0.008
OGFR (UniProt Q9NZT2) -0.004
MTMR6 (UniProt Q9Y217) -0.053
OTC (UniProt P00480) 0.184
NELFCD (UniProt Q8IXH7) -0.009
NFATC2IP (UniProt Q8NCF5) 0.023
NUDT4 isoform 2 (UniProt Q9NZJ9) -0.023
NADK2 (UniProt Q4G0N4) -0.009
NUP98 (UniProt P52948) 0.011
NR3C1 isoform 3 (UniProt P04150) 0.013
PAXBP1 (UniProt Q9Y5B6) -0.038
NCAPD3 (UniProt P42695) -0.002
NPLOC4 isoform 2 (UniProt Q8TAT6) -0.018
N4BP2 (UniProt Q86UW6) -0.005
NCAPD2 (UniProt Q15021) -0.016
NCAPG (UniProt Q9BPX3) 0.003
NOSTRIN (UniProt Q8IVI9) 0.004
NUP160 (UniProt Q12769) 0.031
MT-CYB (UniProt P00156) 0.102
PARG (UniProt Q86W56) 0.046
OSGEP (UniProt Q9NPF4) -0.032
ORC3 isoform 2 (UniProt Q9UBD5) -0.019
MTHFD1, A0A384N5Y3 -0.025
NAA38 isoform 2 (UniProt Q9BRA0) -0.017
NPTN (UniProt Q9Y639) 0.024
NUP133 (UniProt Q8WUM0) -0.003
MSI2 (UniProt Q96DH6) -0.031
PAN2 isoform 2 (UniProt Q504Q3) -0.044
NPM3 (UniProt O75607) -0.015
